Measured values published in PubChem BioAssay.
Where “and” joins values, the source holds several entries; their conditions need not be identical. Equal entries are not always repeated. Inconclusive results are not listed. A structure can be active in one record and inactive in another. Calls of active or inactive are those of the source.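 Rule for the calls, unless noted: active = efflux inhibition above 0.42, the validation set average plus 4 SD; inconclusive = no clear call, values can overlap the other calls; inactive = the rest.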

Experiments:
[1] = rapamycin-like changes in RPL19A-GFP expression – cell-based, S. cerevisiae, multiplex flow cytometry, primary screen (AID 1862; in the data active = percent of DMSO control GFP below about 86%;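 note: lower values mimic rapamycin by blocking the RPL19A rise seen in DMSO cells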); details: S. cerevisiae RPL19A-GFP strain, flow cytometry fluorescence, 3 h; at 10 µM; stronger effect = lower value
[2] = TOR pathway GLN3 branch reporter MEP2-GFP changes – S. cerevisiae, multiplex flow cytometry, primary screen (AID 1867;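 active = GFP response, as percent of the DMSO control, above the screen-wide mean plus 3 SD, about 139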;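 note: median GFP channel fluorescence of barcode-gated MEP2-GFP cells measured by flow cytometry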); details: S. cerevisiae MEP2-GFP strain, 3 h, at 10 µM, stronger effect = higher value, 100% means same as DMSO wells
[3] = TOR pathway RTG branch CIT2 reporter changes – S. cerevisiae, GFP fusion, multiplex flow cytometry, primary screen (AID 1870;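 active = percent response above a set limit, the screen-wide mean plus 3 SD, cut at about 130% in these data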;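 note: barcoded CIT2-GFP strain pooled with four other GFP strains with rapamycin as positive control; median GFP fluorescence per well over plate mean of DMSO wells so 100% = DMSO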); details: S. cerevisiae CIT2-GFP expression, 3 h, at 10 µM, stronger effect = higher value
[4] = TOR pathway LAP4-GFP level changes – S. cerevisiae, multiplex flow cytometry, primary screen (AID 1873;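 active = GFP signal, as percent of the solvent control, above the screen mean plus 3 SD, about 149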); details: S. cerevisiae LAP4-GFP expression, 3 h, at 10 µM, stronger effect = higher value
[5] = yeast AGP1-GFP level changes, GLN3 branch – cell-based, multiplex flow cytometry, S. cerevisiae, primary screen (AID 1887;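 active = GFP signal above the screen-wide mean plus 3 SD, that is over about 124.5% of the solvent control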;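 note: AGP1-GFP fusion strain of S. cerevisiae within a five-strain barcoded multiplex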); details: 3 h, at 10 µM, stronger effect = higher value
[6] = hit retest on RPL19A-GFP reporter strain – cell-based, S. cerevisiae, flow cytometry, cherry picks, mother/daughter gates, confirmation (AID 2270;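 active = GFP response below 50% of the DMSO control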); details: 3 h, at 10 µM, stronger effect = lower value, 100 = same GFP as DMSO wells
[7] = yeast TOR pathway reporter LAP4-GFP change – cell-based, cherry picks, flow cytometry, mother/daughter gates, confirmation (AID 2271;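 active = GFP response above 150% of the DMSO control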;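 note: ratio of sample to DMSO plate mean so 100% equals DMSO level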); details: S. cerevisiae LAP4-GFP strain, 3 h, at 10 µM, stronger effect = higher value, 100 means same as DMSO control
[8] = TOR pathway reporter MEP2-GFP, retest of hits – S. cerevisiae, flow cytometry GFP, cherry picks, confirmation (AID 2272;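 active = GFP response above 150% of the DMSO control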;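 note: ratio of well signal to plate DMSO mean so 100% equals DMSO level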); details: S. cerevisiae MEP2-GFP strain, 3 h, at 10 µM, stronger effect = higher value
[9] = TOR pathway CIT2 reporter hit retest – S. cerevisiae, GFP fusion, cherry picks, mother/daughter gates, confirmation (AID 2274;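 active = GFP response above 150% of the DMSO level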); details: S. cerevisiae CIT2-GFP strain, flow cytometry, 3 h, at 10 µM, stronger effect = higher value
[10] = reduced mouse 2C T cell binding to pMHC/ICAM-1 vesicles – MLPCN validation set, flow cytometry, LFA-1/ICAM-1 modulator project, pilot screen (AID 2523;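 active = response below a set limit, under 55% cells CD8-positive and vesicle-bound, and CD8 cells' 90th-percentile brightness under 279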;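 for vesicle binding response: mean PE anti-B7-1 fluorescence of CD8+ cells relative to row control; 100% = QL9-loaded vesicles with DMSO vehicle in the same plate row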); details: 2C mouse CD8+ T cells, at 7 µM, stronger effect = lower value; double positive events: measured here: CD8+/vesicle+ event percentage
[11] = biological target: Integrin beta-1 (Homo sapiens) + Integrin alpha-4 (Homo sapiens) (UniProt P13612+P05556); experiment: alpha4beta1 integrin LIBS antibody binding reduction – U937 cells, HUTS-21 mAb, flow cytometry, validation set, VLA-4 allosteric modulator project, pilot screen (AID 2674;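 active = inhibition above 50%, about 3 SD of the validation set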;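 note: antibody binding induced by the VLA-4 ligand LDV present at three times its Kd; 0% = LDV ligand with antibody and no compound and 100% = antibody without LDV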); details: HUTS-21 LIBS mAb binding, at 6.7 µM, stronger effect = higher value, binding induced by LDV ligand
Chain of Integrin beta-1 (Homo sapiens) + Integrin alpha-4 (Homo sapiens) (P05556 whole entry, looked up): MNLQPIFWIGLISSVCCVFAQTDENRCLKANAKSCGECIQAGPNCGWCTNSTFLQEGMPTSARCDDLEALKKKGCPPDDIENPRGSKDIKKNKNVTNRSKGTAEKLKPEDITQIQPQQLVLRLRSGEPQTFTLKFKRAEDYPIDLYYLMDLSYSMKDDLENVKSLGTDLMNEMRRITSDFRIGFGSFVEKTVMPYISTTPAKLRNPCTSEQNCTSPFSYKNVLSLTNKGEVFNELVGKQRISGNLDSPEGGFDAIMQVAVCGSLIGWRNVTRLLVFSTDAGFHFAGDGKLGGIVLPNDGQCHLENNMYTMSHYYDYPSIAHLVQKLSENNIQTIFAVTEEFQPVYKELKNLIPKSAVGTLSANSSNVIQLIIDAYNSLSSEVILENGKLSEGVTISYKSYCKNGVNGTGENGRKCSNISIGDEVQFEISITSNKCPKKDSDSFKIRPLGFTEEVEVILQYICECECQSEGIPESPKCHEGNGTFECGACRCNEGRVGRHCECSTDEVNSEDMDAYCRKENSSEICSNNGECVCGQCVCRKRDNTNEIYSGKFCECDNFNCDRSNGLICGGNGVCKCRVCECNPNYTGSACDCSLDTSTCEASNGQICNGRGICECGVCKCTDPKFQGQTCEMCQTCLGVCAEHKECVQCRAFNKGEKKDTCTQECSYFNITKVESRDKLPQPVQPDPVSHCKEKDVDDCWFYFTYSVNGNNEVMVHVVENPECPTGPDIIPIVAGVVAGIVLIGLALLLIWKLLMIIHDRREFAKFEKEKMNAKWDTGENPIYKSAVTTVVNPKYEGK
Chain of Integrin beta-1 (Homo sapiens) + Integrin alpha-4 (Homo sapiens) (P13612 whole entry, looked up): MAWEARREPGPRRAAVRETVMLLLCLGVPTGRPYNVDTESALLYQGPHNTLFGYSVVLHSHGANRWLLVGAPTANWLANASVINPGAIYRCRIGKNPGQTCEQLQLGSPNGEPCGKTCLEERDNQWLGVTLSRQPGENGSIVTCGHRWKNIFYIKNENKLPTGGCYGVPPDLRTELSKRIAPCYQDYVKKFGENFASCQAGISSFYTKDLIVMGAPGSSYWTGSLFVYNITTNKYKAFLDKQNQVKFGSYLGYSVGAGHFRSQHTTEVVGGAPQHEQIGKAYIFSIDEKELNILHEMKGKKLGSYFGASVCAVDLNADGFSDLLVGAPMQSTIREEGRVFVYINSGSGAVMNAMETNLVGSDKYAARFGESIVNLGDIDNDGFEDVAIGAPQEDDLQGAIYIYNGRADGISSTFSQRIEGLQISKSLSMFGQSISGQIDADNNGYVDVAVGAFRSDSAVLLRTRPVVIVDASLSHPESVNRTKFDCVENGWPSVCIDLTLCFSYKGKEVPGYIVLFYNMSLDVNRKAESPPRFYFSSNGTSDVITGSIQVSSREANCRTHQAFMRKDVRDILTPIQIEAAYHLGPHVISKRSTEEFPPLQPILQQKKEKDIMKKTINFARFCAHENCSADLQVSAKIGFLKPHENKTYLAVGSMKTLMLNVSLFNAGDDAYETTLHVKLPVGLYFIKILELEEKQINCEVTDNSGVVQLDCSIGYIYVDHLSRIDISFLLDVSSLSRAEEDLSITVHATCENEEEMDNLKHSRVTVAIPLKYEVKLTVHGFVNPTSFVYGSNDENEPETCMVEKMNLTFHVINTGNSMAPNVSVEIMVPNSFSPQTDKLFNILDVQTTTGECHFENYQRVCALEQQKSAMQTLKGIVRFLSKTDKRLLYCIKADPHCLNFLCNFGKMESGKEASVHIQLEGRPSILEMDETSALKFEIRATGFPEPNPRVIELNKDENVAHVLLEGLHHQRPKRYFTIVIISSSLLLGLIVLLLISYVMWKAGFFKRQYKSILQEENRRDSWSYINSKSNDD

[12] = calorie-restriction mimetic ROS inhibitors, yeast – validation compound set, pilot screen (AID 2706;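 active = superoxide response below 65% of plate, a cut near 3 SD across the whole screen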;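 note: yeast exposed to compound for one week at 30 degrees C before staining; 100% = mean of all compound wells on the same plate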); details: S. cerevisiae aging, superoxide DHE fluorescence; at 10 µM; stronger effect = lower value
[13] = biological target: Beta-adrenergic receptor kinase 1 (Homo sapiens) (UniProt P25098); experiment: GRK2 binders displacing RNA aptamer, biochemical, validation, human GRK2, bead flow cytometry (AID 488806;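 active = aptamer binding inhibition above 30%, about 3 SD of noise from non-fluorescent compounds; inactive = inhibition at or below 30%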); details: bead-bound GRK2, FAM-aptamer displacement, at 10 µM, stronger effect = higher value
Chain of Beta-adrenergic receptor kinase 1 (Homo sapiens) (P25098 whole entry, looked up): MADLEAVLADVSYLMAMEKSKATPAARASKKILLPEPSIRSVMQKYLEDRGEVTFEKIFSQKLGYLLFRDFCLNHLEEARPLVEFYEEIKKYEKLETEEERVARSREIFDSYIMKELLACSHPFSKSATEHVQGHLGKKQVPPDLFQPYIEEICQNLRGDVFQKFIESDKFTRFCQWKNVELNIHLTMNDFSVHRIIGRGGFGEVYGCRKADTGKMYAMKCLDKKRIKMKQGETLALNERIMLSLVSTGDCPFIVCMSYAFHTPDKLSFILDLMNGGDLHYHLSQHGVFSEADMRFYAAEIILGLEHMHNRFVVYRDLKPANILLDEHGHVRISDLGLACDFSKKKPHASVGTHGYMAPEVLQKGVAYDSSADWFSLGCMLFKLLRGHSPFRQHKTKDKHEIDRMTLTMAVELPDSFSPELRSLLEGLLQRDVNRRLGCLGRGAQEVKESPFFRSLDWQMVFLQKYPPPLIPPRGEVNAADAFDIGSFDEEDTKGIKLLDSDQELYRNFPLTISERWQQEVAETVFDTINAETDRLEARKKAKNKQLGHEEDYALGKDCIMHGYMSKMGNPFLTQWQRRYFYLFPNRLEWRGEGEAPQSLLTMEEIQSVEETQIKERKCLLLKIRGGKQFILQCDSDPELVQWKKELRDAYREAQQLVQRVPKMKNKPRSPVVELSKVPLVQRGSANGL

[14] = biological target: Beta-2 adrenergic receptor (Homo sapiens) (UniProt P07550); experiment: agonist-induced loss of surface beta2AR – cell-based, FAP fluorogen, flow cytometry, validation set, pilot screen (AID 504459;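 active = percent response above 42, roughly 3 SD of non-fluorescent test compounds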;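 note: agonist-driven loss of surface beta2AR via internalization measured by FAP dye flow cytometry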); details: Am2.2-beta2AR cells, at 10 µM, stronger effect = higher value
Chain of Beta-2 adrenergic receptor (Homo sapiens) (P07550 whole entry, looked up): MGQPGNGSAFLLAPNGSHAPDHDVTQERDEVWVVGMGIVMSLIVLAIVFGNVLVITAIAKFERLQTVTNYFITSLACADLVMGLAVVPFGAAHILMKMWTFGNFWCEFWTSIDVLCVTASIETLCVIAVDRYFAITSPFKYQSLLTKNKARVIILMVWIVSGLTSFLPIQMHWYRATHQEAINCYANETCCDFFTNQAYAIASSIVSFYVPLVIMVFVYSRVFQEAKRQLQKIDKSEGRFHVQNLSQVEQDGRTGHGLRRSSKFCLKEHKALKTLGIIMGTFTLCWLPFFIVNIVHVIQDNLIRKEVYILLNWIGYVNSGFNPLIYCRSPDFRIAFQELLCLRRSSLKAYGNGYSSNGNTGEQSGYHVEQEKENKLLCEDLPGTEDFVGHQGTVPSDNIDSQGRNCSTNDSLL

[15] = biological target: AP-2 complex subunit beta (Homo sapiens) (UniProt P63010); experiment: beta-arrestin/AP2 interaction blockers – biochemical, validation set, GST-AP2 beads, flow cytometry, pilot screen (AID 504541;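 active = inhibition above 54%, about 3 SD of non-fluorescent compounds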;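 note: AP2 carries R879A mutation and is captured from E. coli lysate; bead-bound FITC arrestin peptide fluorescence measuring arrestin peptide binding to AP2; 0% = DMSO wells and 100% = excess unlabeled arrestin peptide control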); details: FITC arrestin peptide, at 10 µM, stronger effect = higher value, AP2 beta2 appendage fragment, R879A mutant
Chain of AP-2 complex subunit beta (Homo sapiens) (P63010 whole entry, looked up, the tested form may be a part, one chain of several): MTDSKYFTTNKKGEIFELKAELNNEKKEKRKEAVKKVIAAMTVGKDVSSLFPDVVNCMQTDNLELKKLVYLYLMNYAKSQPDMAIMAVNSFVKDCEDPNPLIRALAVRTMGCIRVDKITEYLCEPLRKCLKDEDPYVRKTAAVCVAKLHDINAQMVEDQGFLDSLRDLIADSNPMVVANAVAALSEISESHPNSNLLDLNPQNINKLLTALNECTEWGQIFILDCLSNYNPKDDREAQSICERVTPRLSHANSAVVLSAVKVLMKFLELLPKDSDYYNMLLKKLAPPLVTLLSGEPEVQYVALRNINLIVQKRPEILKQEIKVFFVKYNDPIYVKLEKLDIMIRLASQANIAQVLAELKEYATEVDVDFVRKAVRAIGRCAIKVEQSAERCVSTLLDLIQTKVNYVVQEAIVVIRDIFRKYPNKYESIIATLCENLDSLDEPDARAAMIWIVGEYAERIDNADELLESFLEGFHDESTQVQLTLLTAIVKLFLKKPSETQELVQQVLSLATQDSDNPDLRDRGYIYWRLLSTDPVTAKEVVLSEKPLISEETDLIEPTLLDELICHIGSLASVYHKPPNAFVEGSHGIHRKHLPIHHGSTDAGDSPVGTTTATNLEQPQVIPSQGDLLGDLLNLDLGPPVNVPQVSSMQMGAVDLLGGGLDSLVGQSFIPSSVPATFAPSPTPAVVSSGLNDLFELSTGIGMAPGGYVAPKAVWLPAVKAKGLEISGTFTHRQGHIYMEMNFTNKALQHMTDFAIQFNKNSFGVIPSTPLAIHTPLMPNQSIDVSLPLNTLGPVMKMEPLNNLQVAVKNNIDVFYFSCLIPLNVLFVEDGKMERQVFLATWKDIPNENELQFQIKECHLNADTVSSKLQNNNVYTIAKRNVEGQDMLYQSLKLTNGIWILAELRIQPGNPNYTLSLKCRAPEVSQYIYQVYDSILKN

[16] = cytosolic pH regulators acting via V-ATPase – S. cerevisiae, pHLuorin, HTS validation (AID 504600; in the data active = response above about 15%;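 note: plate controls were DMSO for no effect and reference compound for full effect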); details: V-ATPase proton transport, at 10 µM, stronger effect = higher value
[17] = system: anti-desmoglein-3 scFv antibody binding to human DSG3; experiment: blockers of pathogenic pemphigus antibody–desmoglein-3 binding – biochemical, validation compound set, bead-based, flow cytometry, pilot screen (AID 588368;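 active = binding below the plate cutoff, the plate median minus 3 SD, with a reading above zero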;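 note: signal is the median channel fluorescence of bead-bound GFP antibody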); details: Protein G beads, DSG3-Fc, scFv-GFP binding, at 10 µM, stronger effect = lower value
[18] = Nile Red efflux blockade in pump-expressing yeast – validation compound set, multiplex, phenotypic, pilot screen (AID 588506);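 note: Nile Red retained in cells so higher fluorescence means more efflux inhibition; 0 = negative control wells and 1 = enniatin B 25 µM full block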; details: S. cerevisiae pump-expressing triplex, Nile Red efflux flow cytometry; at 10 µM; stronger effect = higher value; the pumps come from Candida albicans
[19] = biological target: ATP-binding cassette sub-family B member 6 (Homo sapiens) (UniProt Q9NP58); experiment: blockers of ABCB6-driven porphyrin uptake – K562-ABCB6 cells, flow cytometry, validation set, pilot screen (AID 588550;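 active = inhibition above the screen-wide mean plus 3 SD, about 51%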;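 note: 0% = DMSO wells and 100% = benzethonium chloride 70 µM positive control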); details: K562-ABCB6 porphyrin accumulation, 1 h, at 10 µM, stronger effect = higher value
Chain of ATP-binding cassette sub-family B member 6 (Homo sapiens) (Q9NP58 whole entry, looked up): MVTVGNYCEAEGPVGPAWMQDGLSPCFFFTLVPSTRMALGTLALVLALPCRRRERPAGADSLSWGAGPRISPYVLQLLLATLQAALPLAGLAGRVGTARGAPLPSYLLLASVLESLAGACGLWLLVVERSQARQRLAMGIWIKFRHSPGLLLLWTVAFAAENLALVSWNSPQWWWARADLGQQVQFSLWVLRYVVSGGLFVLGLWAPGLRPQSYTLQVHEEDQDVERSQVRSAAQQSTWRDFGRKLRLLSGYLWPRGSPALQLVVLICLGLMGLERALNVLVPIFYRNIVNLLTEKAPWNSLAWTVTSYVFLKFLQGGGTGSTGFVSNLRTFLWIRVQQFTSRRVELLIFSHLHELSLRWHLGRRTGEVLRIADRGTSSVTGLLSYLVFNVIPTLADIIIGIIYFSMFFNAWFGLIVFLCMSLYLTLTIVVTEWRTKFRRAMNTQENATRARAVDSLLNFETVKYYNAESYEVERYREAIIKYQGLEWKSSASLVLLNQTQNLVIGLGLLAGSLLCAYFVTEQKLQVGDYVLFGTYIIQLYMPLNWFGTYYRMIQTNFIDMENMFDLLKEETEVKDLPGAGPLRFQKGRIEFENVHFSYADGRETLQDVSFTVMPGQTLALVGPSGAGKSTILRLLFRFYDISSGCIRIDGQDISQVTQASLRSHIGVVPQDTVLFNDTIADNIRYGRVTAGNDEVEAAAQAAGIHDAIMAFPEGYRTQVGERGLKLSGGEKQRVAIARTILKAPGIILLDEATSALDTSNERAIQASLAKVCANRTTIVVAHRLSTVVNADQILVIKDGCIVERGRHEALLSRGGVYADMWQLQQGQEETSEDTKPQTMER

[20] = AML differentiation inducers, ER-HoxA9 marrow cells – cell-based, GFP/MAC1 double positive, flow cytometry, validation set, primary screen (AID 588685;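 active = differentiation response of at least 50%, scaled between solvent and reference control, from cells with both markers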;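 note: compound exposure lasts four days before antibody staining and flow analysis; 0% = DMSO wells and 100% = 5 µM fulvestrant positive control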); details: stronger effect = higher value, normalized: vehicle 0, fulvestrant 100
[21] = measured here: daughter cell gate
[22] = measured here: mother cell gate
[23] = measured here: daughter cell gate response
[24] = measured here: mother cell gate response

O=c1cnn([C@@H]2O[C@H](CO)[C@@H](O)[C@H]2O)c(=O)[nH]1
percent of DMSO control GFP [1]: 84.9% (active)
GFP response vs DMSO [2]: 88.8% (inactive)
percent response of DMSO control [3]: 80.8% (inactive)
GFP response vs DMSO [4]: 129% (inactive)
GFP response, % of DMSO [5]: 98% (inactive)
GFP response vs DMSO [6]: 80.6% (inactive)
GFP response vs DMSO [6, 21]: 81%
GFP response vs DMSO [6, 22]: 81.6%
GFP response relative to DMSO [7]: 109% (inactive)
GFP response relative to DMSO [7, 23]: 104%
GFP response relative to DMSO [7, 24]: 109%
GFP response vs DMSO [8]: 93.3% (inactive)
GFP response, % of DMSO [9]: 77.7% (inactive)
GFP response, % of DMSO [9, 21]: 77.9%
GFP response, % of DMSO [9, 22]: 74.6%
double positive events [10]: 62.2%
vesicle binding response [10]: 127% (inactive)
inhibition [11]: 13.4% (inactive)
superoxide response (% of plate) [12]: 124% (inactive)
aptamer binding inhibition [13]: 1% (inactive)
response [14]: -10.1% (inactive)
inhibition [15]: -3.47% (inactive)
response [16]: -1.24% (inactive)
binding (% of control) [17]: 107% (inactive)
efflux inhibition (fraction of control) [18]: -0.04 (inactive)
inhibition [19]: 0% (inactive)
differentiation response [20]: 1.91% (inactive)

COc1cccc(/C=C/C(=O)c2c(O)cc(C)oc2=O)c1O
percent of DMSO control GFP [1]: 104% (inactive)
GFP response vs DMSO [2]: 108% (inactive)
percent response of DMSO control [3]: 82.5% (inactive)
GFP response vs DMSO [4]: 184% (active)
GFP response, % of DMSO [5]: 91.1% (inactive)
GFP response vs DMSO [6]: 101% (inactive)
GFP response vs DMSO [6, 21]: 104%
GFP response vs DMSO [6, 22]: 99.7%
GFP response relative to DMSO [7]: 165% (active)
GFP response relative to DMSO [7, 23]: 155%
GFP response relative to DMSO [7, 24]: 175%
GFP response vs DMSO [8]: 107% (inactive)
GFP response, % of DMSO [9]: 91.2% (inactive)
GFP response, % of DMSO [9, 21]: 99.1%
GFP response, % of DMSO [9, 22]: 90.2%
double positive events [10]: 62.2%
vesicle binding response [10]: 259% (inactive)
inhibition [11]: -3.16% (inactive)
superoxide response (% of plate) [12]: 80.7% (inactive)
aptamer binding inhibition [13]: 3% (inactive)
response [14]: 17.4% (inactive)
inhibition [15]: 10.4% (inactive)
response [16]: 2.77% (inactive)
binding (% of control) [17]: 104% (inactive)
efflux inhibition (fraction of control) [18]: 0.19 (inactive)
inhibition [19]: -4% (inactive)
differentiation response [20]: 5.6% (inactive)

C[n+]1ccccc1/C=N/O
percent of DMSO control GFP [1]: 99.2% (inactive) and 98.9% (inactive)
GFP response vs DMSO [2]: 143% (active) and 101% (inactive)
percent response of DMSO control [3]: 101% (inactive) and 95.5% (inactive)
GFP response vs DMSO [4]: 90.2% (inactive) and 97% (inactive)
GFP response, % of DMSO [5]: 98.2% (inactive) and 98.3% (inactive)
GFP response vs DMSO [6]: 99% (inactive)
GFP response vs DMSO [6, 21]: 99.5%
GFP response vs DMSO [6, 22]: 99.6%
GFP response relative to DMSO [7]: 98.7% (inactive)
GFP response relative to DMSO [7, 23]: 100%
GFP response relative to DMSO [7, 24]: 101%
GFP response vs DMSO [8]: 100% (inactive)
GFP response, % of DMSO [9]: 111% (inactive)
GFP response, % of DMSO [9, 21]: 108%
GFP response, % of DMSO [9, 22]: 112%
double positive events [10]: 60.5% and 64%
vesicle binding response [10]: 142% (inactive) and 180% (inactive)
inhibition [11]: 15.2% (inactive) and -21.2% (inactive)
superoxide response (% of plate) [12]: 102% (inactive) and 95% (inactive)
aptamer binding inhibition [13]: 2% (inactive) and 0% (inactive)
response [14]: 5.73% (inactive) and -2.86% (inactive)
inhibition [15]: -7.09% (inactive) and 7.17% (inactive)
response [16]: -0.64% (inactive) and -1.12% (inactive)
binding (% of control) [17]: 104% (inactive) and 95.1% (inactive)
efflux inhibition (fraction of control) [18]: -0.2 (inactive) and -0.47 (inactive)
inhibition [19]: 9% (inactive) and 0% (inactive)
differentiation response [20]: 0.82% (inactive) and 2.74% (inactive)
